Laboratory results reported in PubChem BioAssay AID1159580 (chemical genetic matrix, 2015).
About 2,000 (36%) of roughly 5,500 compounds were called active. Inconclusive results (about 18%) are left out. Rule as the data show it: active = normalized growth mostly below about 0.91 (no sharp cut-off); inconclusive = no clear call, values can overlap the other calls; inactive = mostly above about 0.92. This is one part of the list.

Test: chemical genetic growth profiling, strain panel (AID 1159580);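 also: tested at 20 µM; growth read once vehicle control cultures reached saturation at 30 °C; 1 = growth at the plate median or of vehicle wells; lower values mean less growth of the strain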
Settings: growth OD
[1] = S. cerevisiae deletion strains, locus YAL013W, strain DEP1, hits give low values
[2] = S. cerevisiae deletion strains, locus YGR229C, strain SMI1, hits give low values
[3] = S. cerevisiae deletion strains, locus YMR263W, strain SAP30, hits give low values
[4] = S. cerevisiae deletion strains, locus YMR307W, strain GAS1, hits give low values
[5] = S. cerevisiae deletion strains, locus YNL128W, strain TEP1, hits give low values
[6] = S. cerevisiae deletion strains, locus YPL241C, strain CIN2, hits give low values

Measured: normalized growth

CC(C)(C)NC[C@H](O)COc1nsnc1N1CCOCC1
inactive: [1] 1.01 | S. cerevisiae deletion strains, locus YAL040C, strain CLN3, hits give low values 1.03 | S. cerevisiae deletion strains, locus YCL061C, strain MRC1 (second series), hits give low values 1 | S. cerevisiae deletion strains, locus YDR363W, strain ESC2, hits give low values 0.989 | S. cerevisiae deletion strains, locus YER002W, strain NOP16, hits give low values 0.998 | [2] 1.03 | [3] 0.993 | [4] 0.992 | [5] 0.995 | S. cerevisiae deletion strains, locus YNL175C, strain NOP13, hits give low values 0.997 | S. cerevisiae deletion strains, locus YNL197C, strain WHI3, hits give low values 0.99 | S. cerevisiae deletion strains, locus YNL224C, strain SQS1, hits give low values 0.988 | S. cerevisiae deletion strains, locus YOR083W, strain WHI5 (second series), hits give low values 0.996 | [6] 1

CCS(=O)CCSP(=O)(OC)OC (stereo not given)
inactive: [1] 1.01 | S. cerevisiae deletion strains, locus YBR021W, strain FUR4, hits give low values 1 | S. cerevisiae deletion strains, locus YBR229C, strain ROT2, hits give low values 1.02 | S. cerevisiae deletion strains, locus YCL029C, strain bik1, hits give low values 1 | S. cerevisiae deletion strains, locus YDL035C, strain GPR1, hits give low values 1.01 | S. cerevisiae deletion strains, locus YDL074C, strain BRE1, hits give low values 0.998 | S. cerevisiae deletion strains, locus YDL101C, strain DUN1, hits give low values 1.01 | S. cerevisiae deletion strains, locus YDL134C, strain PPH21, hits give low values 1.01 | S. cerevisiae deletion strains, locus YDL185W, strain tfp1, hits give low values 1.01 | S. cerevisiae deletion strains, locus YDL192W, strain arf1, hits give low values 1 | S. cerevisiae deletion strains, locus YDR101C, strain arx1, hits give low values 1 | S. cerevisiae deletion strains, locus YDR150W, strain NUM1, hits give low values 1.01 | S. cerevisiae deletion strains, locus YDR162C, strain NBP2, hits give low values 1.03 | S. cerevisiae deletion strains, locus YDR318W, strain mcm21, hits give low values 1.01 | S. cerevisiae deletion strains, locus YDR388W, hits give low values 1.01 | S. cerevisiae deletion strains, locus YDR502C, strain sam2, hits give low values 0.995 | S. cerevisiae deletion strains, locus YEL061C, strain CIN8, hits give low values 1.02 | S. cerevisiae deletion strains, locus YER110C, hits give low values 1.01 | S. cerevisiae deletion strains, locus YER155C, strain BEM2, hits give low values 1.02 | S. cerevisiae deletion strains, locus YER167W, strain BCK2, hits give low values 1.02 | S. cerevisiae deletion strains, locus YGL078C, strain dbp3, hits give low values 1.01 | S. cerevisiae deletion strains, locus YGL086W, strain mad1, hits give low values 1 | S. cerevisiae deletion strains, locus YGL248W, strain PDE1, hits give low values 1.01 | S. cerevisiae deletion strains, locus YGR078C, strain PAC10, hits give low values 1.02 | S. cerevisiae deletion strains, locus YGR135W, strain pre9, hits give low values 1.01 | [2] 0.999 | S. cerevisiae deletion strains, locus YGR252W, strain gcn5, hits give low values 0.945 | S. cerevisiae deletion strains, locus YHR030C, strain SLT2, hits give low values 1 | S. cerevisiae deletion strains, locus YHR079C, strain IRE1 (second series), hits give low values 1.01 | S. cerevisiae deletion strains, locus YHR094C, strain hxt1, hits give low values 1.01 | S. cerevisiae deletion strains, locus YHR129C, strain ARP1, hits give low values 1.02 | S. cerevisiae deletion strains, locus YHR200W, strain rpn10, hits give low values 1 | S. cerevisiae deletion strains, locus YIL066C, strain RNR3, hits give low values 1.03 | S. cerevisiae deletion strains, locus YIL073C, strain SPO22, hits give low values 1.06 | S. cerevisiae deletion strains, locus YIL125W, strain kgd1, hits give low values 0.997 | S. cerevisiae deletion strains, locus YIR030C, strain dcg1, hits give low values 1.01 | S. cerevisiae deletion strains, locus YJL095W, strain BCK1, hits give low values 1.03 | S. cerevisiae deletion strains, locus YJL134W, strain LCB3, hits give low values 1.01 | S. cerevisiae deletion strains, locus YJL168C, strain set2, hits give low values 1 | S. cerevisiae deletion strains, locus YJL187C, strain SWE1 (second series), hits give low values 1.02 | S. cerevisiae deletion strains, locus YJR043C, strain POL32, hits give low values 1.02 | S. cerevisiae deletion strains, locus YJR075W, strain HOC1, hits give low values 0.99 | S. cerevisiae deletion strains, locus YKL009W, strain mrt4, hits give low values 0.977 | S. cerevisiae deletion strains, locus YKL068W, hits give low values 1 | S. cerevisiae deletion strains, locus YKL085W, strain MDH1 (second series), hits give low values 1.01 | S. cerevisiae deletion strains, locus YKL085W, strain MDH1, hits give low values 1.01 | S. cerevisiae deletion strains, locus YKL190W, strain CNB1, hits give low values 1.01 | S. cerevisiae deletion strains, locus YKR001C, strain vps1, hits give low values 1 | S. cerevisiae deletion strains, locus YLR039C, strain RIC1, hits give low values 1.04 | S. cerevisiae deletion strains, locus YLR058C, strain SHM2, hits give low values 1.02 | S. cerevisiae deletion strains, locus YLR102C, strain apc9, hits give low values 1 | S. cerevisiae deletion strains, locus YLR262C, strain YPT6, hits give low values 1.02 | S. cerevisiae deletion strains, locus YLR268W, strain sec22, hits give low values 0.999 | S. cerevisiae deletion strains, locus YLR330W, strain CHS5, hits give low values 1.01 | S. cerevisiae deletion strains, locus YLR342W, strain FKS1 (second series), hits give low values 1.02 | S. cerevisiae deletion strains, locus YLR371W, strain rom2, hits give low values 0.999 | S. cerevisiae deletion strains, locus YLR418C, strain cdc73, hits give low values 0.984 | S. cerevisiae deletion strains, locus YML016C, strain PPZ1, hits give low values 1.01 | S. cerevisiae deletion strains, locus YML032C, strain rad52, hits give low values 1.01 | S. cerevisiae deletion strains, locus YML124C, strain tub3, hits give low values 1.01 | S. cerevisiae deletion strains, locus YMR078C, strain ctf18, hits give low values 1.01 | S. cerevisiae deletion strains, locus YMR223W, strain ubp8, hits give low values 1 | [3] 1.02 | [4] 1 | S. cerevisiae deletion strains, locus YNL067W, strain RPL9B, hits give low values 1.01 | [5] 1.02 | S. cerevisiae deletion strains, locus YNL153C, strain GIM3, hits give low values 1.01 | S. cerevisiae deletion strains, locus YNL233W, strain BNI4, hits give low values 1.01 | S. cerevisiae deletion strains, locus YNL250W, strain rad50, hits give low values 1.01 | S. cerevisiae deletion strains, locus YNL271C, strain bni1, hits give low values 1 | S. cerevisiae deletion strains, locus YNL298W, strain CLA4, hits give low values 1.01 | S. cerevisiae deletion strains, locus YNL307C, strain MCK1, hits give low values 1.01 | S. cerevisiae deletion strains, locus YNL322C, strain KRE1, hits give low values 1.01 | S. cerevisiae deletion strains, locus YNR052C, strain pop2, hits give low values 1 | S. cerevisiae deletion strains, locus YOL006C, strain TOP1, hits give low values 1.01 | S. cerevisiae deletion strains, locus YOL012C, strain htz1 0.877 | S. cerevisiae deletion strains, locus YOL147C, strain pex11, hits give low values 1 | S. cerevisiae deletion strains, locus YOR061W, strain CKA2, hits give low values 1.01 | S. cerevisiae deletion strains, locus YOR069W, strain VPS5, hits give low values 1 | S. cerevisiae deletion strains, locus YOR136W, strain idh2, hits give low values 1 | S. cerevisiae deletion strains, locus YOR144C, strain elg1, hits give low values 1.01 | S. cerevisiae deletion strains, locus YOR184W, strain ser1, hits give low values 1 | S. cerevisiae deletion strains, locus YOR316C, strain cot1, hits give low values 1 | S. cerevisiae deletion strains, locus YPL055C, strain LGE1, hits give low values 1.01 | [6] 1.01 | S. cerevisiae deletion strains, locus YPR119W, strain clb2, hits give low values 1.01 | S. cerevisiae deletion strains, locus YPR141C, strain kar3, hits give low values 0.997 | S. cerevisiae deletion strains, locus YPR163C, strain tif3, hits give low values 1.01 | S. cerevisiae deletion strains, locus YPR167C, strain met16, hits give low values 0.998 | S. cerevisiae deletion strains, strain wtn01, hits give low values 0.996 | S. cerevisiae strains, strain wild type, hits give low values 1.01
